Reference: PubChem BioAssay (EPA / NIEHS)
Activity calls are given as the source filed them. How the source made its calls: active means hit-call score of the fitted dose curve at least 0.9, where 1 is the maximum; inactive means score below 0.9.

Columns and labels:
Settings in all cases: mRNA level, 48 h; actives raise or lower the signal
[1] = read-out: CYP4A11 (gene 1579); experiment: LTEA_HepaRG_CYP4A11: Life Technologies and Expression Analysis (LTEA) Assay for CYP4A11 using HepaRG (AID 2283486)
Procedure, shortened: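 Readout is CYP4A11 mRNA induction or suppression (qRT-PCR, ACTB/GAPDH/POLR2A normalization) in human HepaRG cells after 48 h chemical treatment, concentrations to 100 uM in 0.5% DMSO, fitted bidirectionally against vehicle.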

[2] = read-out: Cytochrome P450 3A4 (Homo sapiens) (UniProt P08684); experiment: LTEA_HepaRG_CYP3A4: Life Technologies and Expression Analysis (LTEA) Assay for CYP3A4 using HepaRG (AID 2283487)
Procedure, shortened: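 CYP3A4 transcript measured by TaqMan qRT-PCR and normalized to three housekeeping genes after 48 h chemical exposure of human HepaRG cells. Top concentration 100 uM, half-log steps, 0.5% DMSO vehicle; gain or loss fitted against DMSO baseline.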

[3] = read-out: DNA damage-inducible transcript 3 (DDIT3), DDIT3 (gene 1649); experiment: LTEA_HepaRG_DDIT3: Life Technologies and Expression Analysis (LTEA) Assay for DNA damage-inducible transcript 3 (DDIT3) using HepaRG (AID 2283488)
Procedure, shortened: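 DDIT3 transcript was quantified by qRT-PCR with ACTB/GAPDH/POLR2A normalization after 48 h chemical treatment of differentiated HepaRG cells in 0.5% DMSO. Dosing was eight-point, half-log, top 100 uM, duplicate wells. Curves fitted bidirectionally versus DMSO.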

[4] = read-out: Pro-epidermal growth factor (Homo sapiens) (UniProt P01133); experiment: LTEA_HepaRG_EGF: Life Technologies and Expression Analysis (LTEA) Assay for Epidermal growth factor (EGF) using HepaRG (AID 2283489)
Procedure, shortened: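 EGF expression changes in human HepaRG cells are scored by bidirectional fitting relative to 0.5% DMSO controls. Chemicals are tested at eight half-log concentrations up to 100 uM for 48 h in serum-free induction medium.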

[5] = read-out: Early growth response protein 1 (EGR1) transcription factor, EGR1 (gene 1958); experiment: LTEA_HepaRG_EGR1: Life Technologies and Expression Analysis (LTEA) Assay for Early growth response protein 1 (EGR1) transcription factor using HepaRG (AID 2283490)
Procedure, shortened: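 EGR1 expression change in human HepaRG after 48 h chemical exposure, assessed by housekeeping-normalized qRT-PCR; concentration-response up to 100 uM, fitted in both directions against DMSO controls.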

[6] = read-out: Ezrin (EZR), EZR (gene 7430); experiment: LTEA_HepaRG_EZR: Life Technologies and Expression Analysis (LTEA) Assay for Ezrin (EZR) using HepaRG (AID 2283491)
Procedure, shortened: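 HepaRG, 48 h chemical exposure, 8-pt half-log series from 100 uM, 0.5% DMSO vehicle, duplicates. Read-out: EZR mRNA by TaqMan qRT-PCR (Fluidigm array), housekeeping-normalized; bidirectional curve fit vs DMSO baseline.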

[7] = read-out: Cytochrome P450 3A7 (Homo sapiens) (UniProt P24462); experiment: LTEA_HepaRG_CYP3A7: Life Technologies and Expression Analysis (LTEA) Assay for CYP3A7 using HepaRG (AID 2283492)
Procedure, shortened: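 Cells were thawed, plated, cultured 48 h, then treated for a further 48 h with chemicals (eight-point half-log series from 100 uM, 0.5% DMSO). RNA was isolated and CYP3A7 expression quantified by qRT-PCR normalised to ACTB, GAPDH and POLR2A.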

[8] = read-out: CYP3A5 (gene 1577); experiment: LTEA_HepaRG_CYP3A5: Life Technologies and Expression Analysis (LTEA) Assay for CYP3A5 using HepaRG (AID 2283493)
Procedure, shortened: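 mRNA levels were quantified by qRT-PCR on Fluidigm arrays and normalized to three housekeeping genes. Differentiated HepaRG cells received 48 h exposure (top 100 uM, half-log steps, 0.5% DMSO vehicle, duplicate); bidirectional fitting versus DMSO.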

[9] = read-out: Cytochrome P450 4A22 (Homo sapiens) (UniProt Q5TCH4); experiment: LTEA_HepaRG_CYP4A22: Life Technologies and Expression Analysis (LTEA) Assay for Cytochrome P450 4A22 (CYP4A22) using HepaRG (AID 2283495)
Procedure, shortened: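 Cryopreserved HepaRG cells, plated and cultured 48 h, then switched to serum-free induction medium and treated 48 h (duplicates, up to 100 uM, half-log steps, 0.5% DMSO). Expression change of CYP4A22 was fitted bidirectionally against vehicle.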

[10] = read-out: Cytochrome P450 7A1 (Homo sapiens) (UniProt P22680); experiment: LTEA_HepaRG_CYP7A1: Life Technologies and Expression Analysis (LTEA) Assay for Cytochrome P450 7A1 (CYP7A1) using HepaRG (AID 2283496)
Procedure, shortened: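 HepaRG, 48 h exposure, 8-pt half-log series from 100 uM, 0.5% DMSO vehicle, duplicates. Readout: TaqMan qRT-PCR mRNA vs three housekeeping genes; bidirectional curve fit against DMSO baseline.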

[11] = read-out: Glutathione S-Transferase (GSTA2), GSTA2 (gene 2939); experiment: LTEA_HepaRG_GSTA2: Life Technologies and Expression Analysis (LTEA) Assay for Glutathione S-Transferase (GSTA2) using HepaRG (AID 2283497)
Procedure, shortened: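 Oxidative-stress marker GSTA2 is quantified by TaqMan qRT-PCR in HepaRG cultures treated 48 h across an eight-point range to 100 uM. Expression is normalized to endogenous controls and compared with 0.5% DMSO vehicle.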

[12] = read-out: Glutamate-cysteine ligase catalytic (GCLC), GCLC (gene 2729); experiment: LTEA_HepaRG_GCLC: Life Technologies and Expression Analysis (LTEA) Assay for Glutamate-cysteine ligase catalytic (GCLC) using HepaRG (AID 2283498)
Procedure, shortened: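 Oxidative-stress marker GCLC is measured as mRNA change in human HepaRG liver cells after 48 h chemical treatment in 0.5% DMSO, eight concentrations from 100 uM. Activity is fitted bidirectionally against vehicle.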

[13] = read-out: Glutamate-cysteine ligase regulatory (GCLM), GCLM (gene 2730); experiment: LTEA_HepaRG_GCLM: Life Technologies and Expression Analysis (LTEA) Assay for Glutamate-cysteine ligase regulatory (GCLM) using HepaRG (AID 2283500)
Procedure, shortened: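 GCLM expression quantified by qRT-PCR, normalized to three housekeeping genes, after 48 h chemical treatment of HepaRG cells in duplicate at 8 concentrations (top 100 uM, half-log steps, 0.5% DMSO). Changes fitted both directions against vehicle.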

[14] = read-out: Glutathione S-transferase M3 (GSTM3), GSTM3 (gene 2947); experiment: LTEA_HepaRG_GSTM3: Life Technologies and Expression Analysis (LTEA) Assay for Glutathione S-transferase M3 (GSTM3) using HepaRG (AID 2283501)
Procedure, shortened: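 Changes in GSTM3 expression, an oxidative-stress marker, were scored by bidirectional curve fitting against 0.5% DMSO vehicle. Human HepaRG cultures received chemicals for 48 h in duplicate, highest concentration 100 uM with half-log dilutions.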

[15] = read-out: Hypoxia-inducible factor 1-alpha (Homo sapiens) (UniProt Q16665); experiment: LTEA_HepaRG_HIF1A: Life Technologies and Expression Analysis (LTEA) Assay for Hypoxia-inducible factor 1 (HIF1A) Trancription factor using HepaRG (AID 2283503)
Procedure, shortened: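 HIF1A transcript level read by qRT-PCR (ACTB, GAPDH, POLR2A normalization) after 48 h chemical exposure of HepaRG cultures. Eight half-log concentrations, top 100 uM, 0.5% DMSO vehicle, duplicates; bidirectional curve fit against DMSO baseline.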

[16] = read-out: 3-Hydroxy-3-Methylglutaryl-CoA Synthase 2 (HMGCS2), HMGCS2 (gene 3158); experiment: LTEA_HepaRG_HMGCS2: Life Technologies and Expression Analysis (LTEA) Assay for 3-Hydroxy-3-Methylglutaryl-CoA Synthase 2 (HMGCS2) using HepaRG (AID 2283504)
Procedure, shortened: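 Expression of HMGCS2 in human HepaRG liver cells is measured by qRT-PCR 48 h after dosing (highest 100 uM, half-log series, 0.5% DMSO). Values come from bidirectional concentration-response fitting with DMSO as baseline.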

[17] = read-out: HGF (gene 3082); experiment: LTEA_HepaRG_HGF: Life Technologies and Expression Analysis (LTEA) Assay for Hepatocyte Growth Facto (HGF) using HepaRG (AID 2283505)
Procedure, shortened: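 Gain or loss of HGF mRNA in human HepaRG liver cells after 48 h chemical exposure; eight concentrations up to 100 uM with 0.5% DMSO vehicle, quantified by TaqMan qRT-PCR.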

[18] = read-out: Fatty Acid-Binding Protein 1 (FABP1), FABP1 (gene 2168); experiment: LTEA_HepaRG_FABP1: Life Technologies and Expression Analysis (LTEA) Assay for Fatty Acid-Binding Protein 1 (FABP1) using HepaRG (AID 2283494)
Procedure, shortened: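 Values reflect bidirectional concentration-response fitting of FABP1 mRNA change against 0.5% DMSO controls. Human HepaRG cultures received eight half-log doses (top 100 uM) for 48 h; expression quantified by TaqMan qRT-PCR with housekeeping-gene normalization.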

[19] = read-out: growth arrest and DNA damage 45 (GADD45G), GADD45G (gene 10912); experiment: LTEA_HepaRG_GADD45G: Life Technologies and Expression Analysis (LTEA) Assay for growth arrest and DNA damage 45 (GADD45G) using HepaRG (AID 2283499)
Procedure, shortened: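 Human hepatic HepaRG line treated 48 h with chemicals (eight concentrations, half-log steps from 100 uM); transcript induction or repression of GADD45G scored by qRT-PCR versus DMSO vehicle.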

Chain of Hypoxia-inducible factor 1-alpha (Homo sapiens) (Q16665 whole entry, looked up): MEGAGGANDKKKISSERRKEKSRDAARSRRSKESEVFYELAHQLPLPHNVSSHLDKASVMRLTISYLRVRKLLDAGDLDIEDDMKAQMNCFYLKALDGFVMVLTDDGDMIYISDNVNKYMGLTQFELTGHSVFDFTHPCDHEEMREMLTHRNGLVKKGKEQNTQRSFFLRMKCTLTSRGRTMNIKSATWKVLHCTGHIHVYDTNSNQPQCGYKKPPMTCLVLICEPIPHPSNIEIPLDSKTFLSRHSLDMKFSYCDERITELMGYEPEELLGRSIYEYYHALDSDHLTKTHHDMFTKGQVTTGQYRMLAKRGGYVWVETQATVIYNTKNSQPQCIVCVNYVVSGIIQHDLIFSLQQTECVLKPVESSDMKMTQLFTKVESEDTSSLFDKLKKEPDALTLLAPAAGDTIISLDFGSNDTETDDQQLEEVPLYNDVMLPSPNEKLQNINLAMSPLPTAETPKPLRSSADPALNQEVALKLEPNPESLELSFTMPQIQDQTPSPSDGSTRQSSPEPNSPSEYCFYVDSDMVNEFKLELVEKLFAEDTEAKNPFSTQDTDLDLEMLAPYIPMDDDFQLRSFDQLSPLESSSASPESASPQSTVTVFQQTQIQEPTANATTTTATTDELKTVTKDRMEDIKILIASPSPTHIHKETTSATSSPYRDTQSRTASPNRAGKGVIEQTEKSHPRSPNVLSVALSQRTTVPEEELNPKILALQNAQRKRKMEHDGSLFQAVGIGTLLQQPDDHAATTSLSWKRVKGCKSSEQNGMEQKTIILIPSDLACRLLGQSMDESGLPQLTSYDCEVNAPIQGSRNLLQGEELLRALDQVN
Chain of Cytochrome P450 3A7 (Homo sapiens) (P24462 whole entry, looked up): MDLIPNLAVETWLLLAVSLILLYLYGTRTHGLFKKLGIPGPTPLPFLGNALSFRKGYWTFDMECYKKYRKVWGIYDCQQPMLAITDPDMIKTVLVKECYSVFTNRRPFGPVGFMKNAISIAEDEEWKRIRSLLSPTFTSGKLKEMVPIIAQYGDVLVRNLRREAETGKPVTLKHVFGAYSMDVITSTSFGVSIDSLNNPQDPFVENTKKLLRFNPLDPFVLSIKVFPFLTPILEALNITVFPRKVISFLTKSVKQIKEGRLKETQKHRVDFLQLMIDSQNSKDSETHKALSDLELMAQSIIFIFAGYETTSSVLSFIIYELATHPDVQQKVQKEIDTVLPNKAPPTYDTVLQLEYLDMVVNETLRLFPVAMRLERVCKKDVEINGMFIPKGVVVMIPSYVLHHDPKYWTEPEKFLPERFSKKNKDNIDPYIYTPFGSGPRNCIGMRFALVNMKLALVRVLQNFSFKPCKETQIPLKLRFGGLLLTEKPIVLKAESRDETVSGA
Chain of Cytochrome P450 3A4 (Homo sapiens) (P08684 whole entry, looked up): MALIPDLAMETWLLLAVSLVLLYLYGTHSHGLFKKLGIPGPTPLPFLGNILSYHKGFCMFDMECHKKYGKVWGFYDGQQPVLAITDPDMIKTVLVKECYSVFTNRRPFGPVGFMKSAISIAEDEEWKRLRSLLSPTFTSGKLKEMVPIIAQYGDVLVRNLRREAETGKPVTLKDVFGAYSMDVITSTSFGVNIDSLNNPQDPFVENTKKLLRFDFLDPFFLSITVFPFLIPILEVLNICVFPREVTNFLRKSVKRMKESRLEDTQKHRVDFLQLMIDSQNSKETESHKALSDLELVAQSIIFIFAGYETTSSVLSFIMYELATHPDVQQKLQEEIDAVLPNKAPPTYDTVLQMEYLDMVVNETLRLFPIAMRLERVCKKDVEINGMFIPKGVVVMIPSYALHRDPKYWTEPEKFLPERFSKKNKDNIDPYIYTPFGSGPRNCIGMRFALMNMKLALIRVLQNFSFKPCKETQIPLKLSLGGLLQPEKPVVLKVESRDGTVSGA

CCCCC(CC)COP(=O)(OCC(CC)CCCC)OCC(CC)CCCC (stereo not drawn)
outcome [1]: inactive | AC50 [2]: 5.79 µM (active) | outcome [3]: inactive | outcome [4]: inactive | outcome [5]: inactive | outcome [6]: inactive | AC50 [7]: 5.61 µM (active) | outcome [8]: inactive | outcome [9]: inactive | outcome [10]: inactive | outcome [11]: inactive | outcome [12]: inactive | outcome [13]: inactive | outcome [14]: inactive | outcome [15]: inactive | outcome [16]: inactive | outcome [17]: inactive

O=C1OC(c2ccc(O)cc2)(c2ccc(O)cc2)c2ccccc21
AC50 [1]: 80.1 µM (active) | outcome [3]: inactive | outcome [4]: inactive | outcome [5]: inactive | outcome [6]: inactive | AC50 [8]: 62.1 µM (active) | outcome [18]: inactive | outcome [9]: inactive | AC50 [10]: 50 µM (active) | AC50 [11]: 78.5 µM (active) | AC50 [12]: 32 µM (active) | outcome [13]: inactive | AC50 [14]: 50 µM (active) | AC50 [16]: 67.6 µM (active) | AC50 [17]: 79.4 µM (active)

CC(=O)CC(c1ccccc1)c1c(O)c2ccccc2oc1=O (stereo not drawn)
outcome [1]: inactive | outcome [3]: inactive | outcome [4]: inactive | outcome [5]: inactive | outcome [6]: inactive | AC50 [7]: 34.7 µM (active) | outcome [8]: inactive | outcome [9]: inactive | outcome [10]: inactive | outcome [11]: inactive | outcome [12]: inactive | outcome [19]: inactive | outcome [13]: inactive | outcome [14]: inactive | outcome [15]: inactive | outcome [16]: inactive | outcome [17]: inactive

CS(=O)(=O)c1ccc([C@@H](C[C@H]2CCC(=O)C2)C(=O)Nc2cnccn2)cc1Cl
outcome [1]: inactive | AC50 [3]: 18.6 µM (active) | AC50 [4]: 23.5 µM (active) | outcome [5]: inactive | outcome [6]: inactive | outcome [18]: inactive | outcome [11]: inactive | AC50 [12]: 1.01 µM (active) | outcome [19]: inactive | AC50 [13]: 1.81 µM (active) | AC50 [14]: 17.6 µM (active) | outcome [15]: inactive | outcome [16]: inactive | AC50 [17]: 1.71 µM (active)
